Test [1] deals with Nuclear receptor coactivator 3 (Homo sapiens) (UniProt Q9Y6Q9). The experiment in a line: SRC3 coactivator transcriptional activity inhibitors, confirmation, cell-based, luminescence, quadruplicate (AID 588792;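 active = mean inhibition over 43.08%, the solvent-only control mean plus 3 SD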;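 also: 0% = DMSO treated cells and 100% = gossypol at 36 µM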). Particulars: HEK293 GAL4-SRC3 luciferase reporter, at 3.6 µM, hits give high values.
The test system of test [2] is transactivating tegument protein VP16 (Human herpesvirus 1), Gal4-VP16 luciferase reporter. Description: VP16 transactivation inhibitors, counter-screen for SRC3 inhibitor project, cell-based, luminescence, high throughput (AID 588794; in the data active = inhibition above about 30%). The note with it: mammalian cells, VP16-driven luciferase reporter luminescence; at 3.6 µM; hits give high values. On the technique in general: A counterscreen serves to expose hits that act by an unwanted route or on another target.

Test [3] concerns the target Nuclear receptor coactivator 1 (Homo sapiens) (UniProt Q15788). Description: SRC1 coactivator transcriptional activity inhibitors, confirmation, cell-based, luminescence, quadruplicate (AID 588820;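 active = mean inhibition above 46.68%, the untreated control wells mean plus 3 SD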;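 also: 0% = DMSO wells and 100% = gossypol 36 µM treated wells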). Particulars: HEK293 GAL4-SRC1 luciferase reporter, at 3.6 µM, hits give high values.
Test [4] can be described thus: VP16 transactivation inhibitors, counter-screen for SRC1 inhibitor project, cell-based, luminescence, high throughput (AID 588824; in the data active = inhibition above about 25%). Particulars: cell-based VP16 transactivation luciferase luminescence; at 3.6 µM; hits give high values.
Test [5] relates to transactivating tegument protein VP16 (Human herpesvirus 1). The experiment in a line: VP16 transactivation reporter inhibitors, counter-screen for SRC2 inhibitor project, cell-based, luminescence, single concentration (AID 652007). The note with it: cell-based VP16 transactivation luciferase reporter, at 8.9 µM, hits give high values.
Test [6] addresses Nuclear receptor coactivator 2 (Homo sapiens) (UniProt Q15596). The experiment in a line: SRC2 coactivator transcriptional activity inhibitors, confirmation, cell-based, luminescence, HEK293, triplicate (AID 652008;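 active = mean inhibition above 46.5%, the solvent-only control mean plus 3 SD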;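 also: 0% = DMSO-treated cells and 100% = Gossypol at 36 µM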). The note with it: HEK293 GAL4-SRC2 luciferase reporter, at 8.9 µM, hits give high values.

Molecules are shown by their SMILES. Unmarked numbers belong to inactive results. Active and inactive are the calls of the source. Rule as the data show it, unless noted: active = inhibition above about 36%; inactive = the rest.

Chain of Nuclear receptor coactivator 3 (Homo sapiens) (Q9Y6Q9 whole entry, looked up, the tested form may be a part): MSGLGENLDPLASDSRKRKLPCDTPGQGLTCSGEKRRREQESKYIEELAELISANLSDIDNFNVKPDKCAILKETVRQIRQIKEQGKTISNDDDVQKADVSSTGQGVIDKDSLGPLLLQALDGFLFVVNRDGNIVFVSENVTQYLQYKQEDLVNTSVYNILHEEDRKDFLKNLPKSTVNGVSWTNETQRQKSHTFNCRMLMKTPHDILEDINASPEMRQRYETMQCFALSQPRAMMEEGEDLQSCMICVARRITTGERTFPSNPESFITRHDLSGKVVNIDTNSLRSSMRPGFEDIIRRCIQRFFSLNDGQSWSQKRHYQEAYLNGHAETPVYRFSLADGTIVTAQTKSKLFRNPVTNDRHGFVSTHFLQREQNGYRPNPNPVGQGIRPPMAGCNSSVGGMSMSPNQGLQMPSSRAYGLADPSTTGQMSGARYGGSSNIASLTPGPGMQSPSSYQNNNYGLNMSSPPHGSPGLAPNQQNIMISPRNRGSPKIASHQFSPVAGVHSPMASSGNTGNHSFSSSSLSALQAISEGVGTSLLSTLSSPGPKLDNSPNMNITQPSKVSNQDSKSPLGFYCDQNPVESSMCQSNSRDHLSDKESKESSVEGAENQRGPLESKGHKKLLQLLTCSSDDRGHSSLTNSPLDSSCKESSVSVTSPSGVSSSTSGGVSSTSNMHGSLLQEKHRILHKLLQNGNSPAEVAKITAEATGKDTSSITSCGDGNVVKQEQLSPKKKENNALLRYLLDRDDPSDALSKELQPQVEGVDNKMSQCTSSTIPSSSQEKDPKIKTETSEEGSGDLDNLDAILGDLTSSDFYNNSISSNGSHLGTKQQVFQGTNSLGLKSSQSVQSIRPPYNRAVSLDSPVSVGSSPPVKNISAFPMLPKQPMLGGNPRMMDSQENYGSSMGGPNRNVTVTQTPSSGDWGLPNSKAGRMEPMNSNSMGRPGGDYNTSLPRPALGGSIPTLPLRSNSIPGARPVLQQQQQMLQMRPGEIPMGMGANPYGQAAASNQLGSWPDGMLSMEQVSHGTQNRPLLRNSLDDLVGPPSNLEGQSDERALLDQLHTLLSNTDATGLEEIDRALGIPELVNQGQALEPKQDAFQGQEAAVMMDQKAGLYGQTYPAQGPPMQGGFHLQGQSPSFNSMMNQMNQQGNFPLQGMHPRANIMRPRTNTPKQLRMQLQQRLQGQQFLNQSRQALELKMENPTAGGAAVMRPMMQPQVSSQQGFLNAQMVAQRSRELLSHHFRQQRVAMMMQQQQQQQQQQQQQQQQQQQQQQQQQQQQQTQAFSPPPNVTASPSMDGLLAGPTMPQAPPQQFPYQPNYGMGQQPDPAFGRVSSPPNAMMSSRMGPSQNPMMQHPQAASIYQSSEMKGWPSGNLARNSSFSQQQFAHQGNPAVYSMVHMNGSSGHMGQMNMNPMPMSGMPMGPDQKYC
Chain of Nuclear receptor coactivator 2 (Homo sapiens) (Q15596 whole entry, looked up, the tested form may be a part): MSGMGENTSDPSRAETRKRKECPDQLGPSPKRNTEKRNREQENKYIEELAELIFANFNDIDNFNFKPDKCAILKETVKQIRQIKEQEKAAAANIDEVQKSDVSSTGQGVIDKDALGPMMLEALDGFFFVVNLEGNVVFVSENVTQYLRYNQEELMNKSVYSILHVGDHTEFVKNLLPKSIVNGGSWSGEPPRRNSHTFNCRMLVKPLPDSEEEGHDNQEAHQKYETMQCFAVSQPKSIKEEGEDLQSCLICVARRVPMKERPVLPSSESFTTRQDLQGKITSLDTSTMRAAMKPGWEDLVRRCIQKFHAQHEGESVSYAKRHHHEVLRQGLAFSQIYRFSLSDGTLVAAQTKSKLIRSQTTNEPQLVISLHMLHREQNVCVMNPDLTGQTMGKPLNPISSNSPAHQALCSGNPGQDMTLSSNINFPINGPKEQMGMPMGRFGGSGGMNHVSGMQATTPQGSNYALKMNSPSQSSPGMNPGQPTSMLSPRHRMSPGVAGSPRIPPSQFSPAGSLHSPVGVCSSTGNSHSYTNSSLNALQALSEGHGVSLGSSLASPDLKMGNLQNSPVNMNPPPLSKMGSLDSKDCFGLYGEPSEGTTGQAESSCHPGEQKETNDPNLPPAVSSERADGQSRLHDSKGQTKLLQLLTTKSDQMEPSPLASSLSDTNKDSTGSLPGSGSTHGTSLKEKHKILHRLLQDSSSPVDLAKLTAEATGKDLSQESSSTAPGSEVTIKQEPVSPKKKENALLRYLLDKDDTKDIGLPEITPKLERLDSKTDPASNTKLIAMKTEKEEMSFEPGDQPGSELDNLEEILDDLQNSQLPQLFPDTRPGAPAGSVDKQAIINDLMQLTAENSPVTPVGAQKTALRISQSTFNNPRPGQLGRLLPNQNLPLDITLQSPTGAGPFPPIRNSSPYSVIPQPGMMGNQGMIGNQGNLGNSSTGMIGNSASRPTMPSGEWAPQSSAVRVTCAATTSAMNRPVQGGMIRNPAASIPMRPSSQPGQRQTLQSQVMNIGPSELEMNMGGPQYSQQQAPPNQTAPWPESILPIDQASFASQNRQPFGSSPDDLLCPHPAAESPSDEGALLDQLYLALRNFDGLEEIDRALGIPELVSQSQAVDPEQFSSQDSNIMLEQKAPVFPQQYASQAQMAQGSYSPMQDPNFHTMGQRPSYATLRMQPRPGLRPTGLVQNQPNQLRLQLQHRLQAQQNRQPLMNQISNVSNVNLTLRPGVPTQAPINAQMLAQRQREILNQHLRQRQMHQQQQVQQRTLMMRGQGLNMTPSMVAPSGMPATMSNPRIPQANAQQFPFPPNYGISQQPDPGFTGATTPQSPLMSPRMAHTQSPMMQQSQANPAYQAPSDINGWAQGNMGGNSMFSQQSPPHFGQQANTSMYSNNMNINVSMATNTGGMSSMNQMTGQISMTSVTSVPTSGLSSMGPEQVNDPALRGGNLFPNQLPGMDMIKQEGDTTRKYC
Chain of Nuclear receptor coactivator 1 (Homo sapiens) (Q15788 whole entry, looked up, the tested form may be a part): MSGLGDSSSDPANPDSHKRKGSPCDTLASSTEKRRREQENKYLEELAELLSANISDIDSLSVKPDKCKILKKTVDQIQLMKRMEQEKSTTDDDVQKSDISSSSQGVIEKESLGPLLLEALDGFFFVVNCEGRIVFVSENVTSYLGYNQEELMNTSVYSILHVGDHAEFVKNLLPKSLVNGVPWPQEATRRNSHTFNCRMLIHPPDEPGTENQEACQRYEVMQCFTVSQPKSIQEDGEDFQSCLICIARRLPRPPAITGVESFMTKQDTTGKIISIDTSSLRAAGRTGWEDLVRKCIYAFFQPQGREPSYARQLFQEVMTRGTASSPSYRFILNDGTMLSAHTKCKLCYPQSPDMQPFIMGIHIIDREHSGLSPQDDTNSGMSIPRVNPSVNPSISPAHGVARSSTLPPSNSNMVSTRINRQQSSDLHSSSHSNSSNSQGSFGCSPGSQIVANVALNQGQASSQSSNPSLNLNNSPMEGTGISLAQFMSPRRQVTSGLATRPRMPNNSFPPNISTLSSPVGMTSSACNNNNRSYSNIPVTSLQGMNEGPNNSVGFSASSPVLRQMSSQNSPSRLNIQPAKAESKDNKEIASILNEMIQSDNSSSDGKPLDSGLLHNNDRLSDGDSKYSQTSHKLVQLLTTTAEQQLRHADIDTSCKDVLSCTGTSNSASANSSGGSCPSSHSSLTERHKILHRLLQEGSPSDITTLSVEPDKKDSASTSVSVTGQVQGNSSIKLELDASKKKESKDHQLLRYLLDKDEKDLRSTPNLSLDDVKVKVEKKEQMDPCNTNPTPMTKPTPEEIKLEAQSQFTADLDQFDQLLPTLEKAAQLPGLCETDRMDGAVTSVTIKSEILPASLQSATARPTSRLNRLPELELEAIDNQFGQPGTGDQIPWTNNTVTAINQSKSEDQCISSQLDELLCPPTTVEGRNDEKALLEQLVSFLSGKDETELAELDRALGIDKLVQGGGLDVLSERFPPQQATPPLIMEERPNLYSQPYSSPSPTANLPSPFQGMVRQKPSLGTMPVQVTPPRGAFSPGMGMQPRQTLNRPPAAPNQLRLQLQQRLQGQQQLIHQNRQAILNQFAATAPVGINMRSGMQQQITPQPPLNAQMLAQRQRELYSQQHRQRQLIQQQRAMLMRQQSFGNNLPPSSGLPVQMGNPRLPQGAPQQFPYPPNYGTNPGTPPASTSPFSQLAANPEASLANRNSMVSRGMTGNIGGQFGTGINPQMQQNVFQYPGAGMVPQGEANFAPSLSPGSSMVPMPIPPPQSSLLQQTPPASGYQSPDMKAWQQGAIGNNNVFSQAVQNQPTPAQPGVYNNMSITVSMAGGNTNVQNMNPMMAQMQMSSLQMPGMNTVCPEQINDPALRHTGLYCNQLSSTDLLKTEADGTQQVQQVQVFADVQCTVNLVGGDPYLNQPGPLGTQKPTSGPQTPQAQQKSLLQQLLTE

Consider `Brc1ccc2ncnc(NCc3cccnc3)c2c1`, for which the inhibition in test [1] is 70.6% (active); in test [2] it was 44% (active); in test [3] it was 55.9% (active); in test [4], 42.8% (active); in test [5], -3.67%; in test [6] it was 39.8%.
In the case of `COc1ccccc1-c1cc2nc(-c3ccccc3)cc(N3CCN(C(=O)c4ccco4)CC3)n2n1`, the inhibition in test [1] is 30.4%; in test [2] it was 48.6% (active); in test [3] it was 17.6%; in test [4] it was 25.1%; in test [5], 62.7% (active); in test [6], 60.3% (active).
For the compound `Cc1cc(NC(c2ccc(Cl)cc2)c2ccc3cccnc3c2O)no1` (stereo not given), the inhibition was 54% (active) in test [1]; 42% (active) in test [2]; 28.2% in test [3]; 58.8% (active) in test [4]; -9.15% in test [5]; 17.6% in test [6].
As to `COc1ccc(-c2nc(-c3ccccn3)no2)cc1`, the inhibition in test [1] was 63.4% (active); in test [2], 48.2% (active); in test [3], 16.6%; in test [4], 44.4% (active); in test [5] it was 62.5% (active); in test [6], 80.7% (active).
As for `CN(C)c1ccc(/C=C/c2nc3ccccc3s2)cc1`, the inhibition in test [1] is 30.4%; in test [2], 28.4%; in test [3], 18.7%; in test [4], 12.9%; in test [5], 77.1% (active); in test [6], 84% (active).
`COCCn1c(C)cc(C2=NNC(=NC3CC3)SC2)c1C`: the inhibition in test [1] is 91.2% (active); in test [2], 87.2% (active); in test [3], 85.7% (active); in test [4] it was 86.1% (active); in test [5] it was 90.8% (active); in test [6] it was 96.7% (active).
Take `CCOc1ccc(/C=C2\SC(=S)N(CCCC(=O)NCCCN3CCOCC3)C2=O)cc1`: the inhibition in test [1] was 29.9%; in test [2] it was 10.6%; in test [3], 22.1%; in test [4], 7.63%; in test [5] it was 59.8% (active); in test [6], 90% (active).
`Cn1nnnc1Sc1ncnc2scc(-c3cccc(Br)c3)c12`: the inhibition in test [1] was 31.4%; in test [2], 43.7% (active); in test [3] it was 43.3%; in test [4], 47.5% (active); in test [5] it was 9.2%; in test [6], 55.7% (active).
Consider `O=c1c2ccccc2cnn1-c1nc2ccccc2[nH]1`, for which the inhibition in test [1] is 57.4% (active); in test [2] it was 50.6% (active); in test [3] it was 22.3%; in test [4] it was 41.9% (active); in test [5] it was 76.6% (active); in test [6], 84.9% (active).
Turning to `CCN(CC)c1ccc(/C=N/NC(=O)c2nnn(-c3nonc3N)c2C(C)C)c(O)c1`, the inhibition in test [1] was 77.3% (active); in test [2], 72.6% (active); in test [3], 68.7% (active); in test [4], 65.5% (active); in test [5], -10.2%; in test [6] it was 29.9%.
For the compound `Cc1cc(C(=O)COC(=O)c2cccnc2Cl)c(C)n1CC1CCCO1` (stereo not given), the inhibition in test [1] was 19.6%; in test [2] it was 27.6%; in test [3], -18.2%; in test [4], -20.1%; in test [5], 6.65%; in test [6], 56.6% (active).
As for `CCc1ccn2cc(-c3cc(-c4ccccc4)no3)nc2c1`, the inhibition in test [1] is 2.16%; in test [2] it was 7.18%; in test [3], -92.4%; in test [4], -4.46%; in test [5] it was 36.5% (active); in test [6], 61.6% (active).
With `O=C(CCl)N1N=C(c2ccco2)CC1c1ccco1` (stereo not given), the inhibition is 59.1% (active) in test [1]; 12.5% in test [2]; 32.7% in test [3]; 4.7% in test [4]; 36.6% (active) in test [5]; 67.9% (active) in test [6].
As for `Cc1ccc(C)c(N2CCN(C(=O)CCS(=O)(=O)c3ccc4c(c3)NC(=O)CO4)CC2)c1`, the inhibition in test [1] was -1.43%; in test [2], 16.3%; in test [3], -0.57%; in test [4], 17.9%; in test [5], 3.15%; in test [6], 15.3%.
With `CC(=O)OC1CC2C(C)(C)C(=O)C=CC2(C)C2CCC3(C)C(c4ccoc4)OC(=O)C4OC43C12C` (stereo not given), the inhibition in test [1] was 49.5% (active); in test [2], 41.8% (active); in test [3] it was 25.9%; in test [4] it was 56.1% (active); in test [5], 43.9% (active); in test [6], 6.63%.
On to `O=C(CCCc1nc(-c2ccccc2Cl)no1)NC1CCCC1`, for which the inhibition in test [1] was 36.4%; in test [2] it was -6.22%; in test [3] it was 22.9%; in test [4], -0.83%; in test [5], 26.2%; in test [6], 92.2% (active).
For `O=C1C=CC(=C(c2ccc(O)cc2)c2ccc(O)cc2)C=C1`, the inhibition was 71.2% (active) in test [1]; 47.5% (active) in test [2]; 54% (active) in test [3]; 46.8% (active) in test [4]; 26.8% in test [5]; 27.1% in test [6].
As to `COc1ccc2ncn(-c3ccccc3)c2c1`, the inhibition was 49.2% (active) in test [1]; 32.7% (active) in test [2]; 46.1% in test [3]; 23.7% in test [4]; -12.1% in test [5]; 38.2% in test [6].
Regarding `COCCn1c(C)cc(C(=O)COC(=O)c2cccc(O)c2)c1C`, the inhibition in test [1] is 2.54%; in test [2], 0.92%; in test [3] it was -62.8%; in test [4] it was -32.7%; in test [5], 37.3% (active); in test [6] it was 51.1% (active).
Regarding `Nc1ccccc1Nc1cccc(C(F)(F)F)c1`, the inhibition in test [1] was 25.9%; in test [2] it was 18.6%; in test [3], -6.37%; in test [4] it was 13.5%; in test [5] it was 6.37%; in test [6], 43.7%.

As a reminder, the inhibition is the relative decrease from the control value, in per cent.

Source of the values: PubChem BioAssay.
